Measured values published in PubChem BioAssay AID574 (The Scripps Research Institute Molecular Screening Center, 2007).
The campaign covered roughly 65,000 compounds. About 450 (0.69%) were called active. This excerpt belongs to a sample that is enriched for actives. Values without a mark were called inactive.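 The calls were made as follows: active = activation above a set limit, the screen-wide mean activation plus 3 SD (cut at about 8.5% in these data); inactive = the rest.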

Biological target: 5-hydroxytryptamine receptor 1E (Homo sapiens) (UniProt P28566)
Sequence (P28566 whole entry, looked up): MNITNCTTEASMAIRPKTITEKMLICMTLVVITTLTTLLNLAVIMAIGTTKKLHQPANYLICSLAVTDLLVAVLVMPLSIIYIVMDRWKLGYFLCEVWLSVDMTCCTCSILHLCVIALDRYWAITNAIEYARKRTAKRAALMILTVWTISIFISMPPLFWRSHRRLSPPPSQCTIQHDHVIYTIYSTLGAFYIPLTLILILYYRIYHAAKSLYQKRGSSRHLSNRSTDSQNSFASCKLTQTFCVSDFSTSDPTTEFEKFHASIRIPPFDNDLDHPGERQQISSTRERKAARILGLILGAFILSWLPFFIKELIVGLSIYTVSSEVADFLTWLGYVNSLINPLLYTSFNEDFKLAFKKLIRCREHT
Experiment: 5-HT1E receptor agonists, primary screen, cell-based, HTS (AID 574);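 also: 100% = positive control agonist at 1 µM giving full maximal response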
Details: CHO 5-HT1E Ga15 NFAT-bla reporter, FRET; at 6 µM; stronger effect = higher value

SMILES	activation
CC[N+]1(C)CCCC(OC(=O)C(O)(c2ccccc2)c2ccccc2)C1 (stereo not given)	-0.1%
COc1ccccc1CN1CCN(C(=O)Cc2ccccc2)CC1	-0.5%
Fc1cccc(F)c1CN1CCN(Cc2c(F)cccc2F)CC1	1.1%
c1ccc2sc(C3CCCNC3)nc2c1 (stereo not given)	98.8% (active)
CC(C)c1ccc(OCC(=O)N2CCN(C)CC2)c(Br)c1	-1.2%
O=C1NC(=O)C(C/C=C/c2ccccc2)C(=O)N1	0.1%
CCOP(=S)(OCC)SCOC(=O)NCC(=O)OC	-0.2%
Cc1ccc(P(=S)(c2ccc(C)o2)N2CCOCC2)o1	-1.7%
CC(=NC1CCN(Cc2ccccc2)CC1)c1c(O)n(C)c(=O)n(C)c1=O	0%
COc1ccc(CN2CCN(c3ccccc3F)CC2)c(OC)c1	54.1% (active)
